According to PubChem BioAssay (NCATS):
Results filed as inconclusive are left out. Active and inactive are the calls of the source. Calls follow the shape of the dose curve; as a rule, active = well fitted curve in the direction sought with a large enough effect; inconclusive = small, poorly fitted or top-dose-only effect, or another doubt; inactive = no such curve, though single readings can be large; an effect the other way counts as inactive or inconclusive. Where a SMILES comes first, the peptide text is derived from it. Bridges are numbered along the chain shown (N, C = ends). [ ]: non-standard residue; d: D form. hArg = N=C(N)NCCCC[C@H](N)C(=O)O; Mpa = O=C(O)CCS

What was measured:
[1] = qHTS of pediatric cancer cell lines to identify multiple opportunities for drug repurposing: Primary screen for control Hh wild type fibroblast cells (AID 1347106);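 also: % is scaled to controls: 0 for no effect and ±100 for the full control effect; a drop in luminescence marks cytotoxicity and a rise apparent proliferation; nearly all actives have a fitted effect of over 55% in size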
Method in brief: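 Cells (500-1,000/well) in growth media were settled 5 h at 37 degrees C, then given compounds for 48 h. Viability was read as CellTiter-Glo luminescence. Primary runs used MIPE at 11 points (0.78 nM-46 µM) and NPC at 8 points (0.59 nM-46 µM); follow-ups used 11 points.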

[2] = qHTS of pediatric cancer cell lines to identify multiple opportunities for drug repurposing: Primary screen for Rh30 cells (AID 1347107); also: % is scaled to controls: 0 for no effect and ±100 for the full control effect; nearly all actives have a fitted effect of over 75% in size
Method in brief: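 Viability after 48 h compound treatment at 37C, 500-1,000 cells/well, read as ATP luminescence with CellTiter-Glo. Primary screens used 11-point (MIPE, 0.78 nM-46 µM) or 8-point (NPC, 0.59 nM-46 µM) final concentrations; follow-up screens used 11-point dilutions.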

[3] = qHTS of pediatric cancer cell lines to identify multiple opportunities for drug repurposing: Primary screen for Rh41 cells (AID 1347108);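 also: luminescence drop marks cytotoxic hits; nearly all actives have a fitted effect of over 70% in size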
Method in brief: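 Plated cells (500-1,000 per well, growth media) were allowed to settle for 5 hours, treated with compound dilutions for 48 hours, then lysed with CellTiter-Glo for 15 min at room temperature before luminescence reading.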

Measured: activity change, negative = cytotoxic
Also: series mostly up to about 46 µM.

Cc1ccccc1N=Nc1ccc(N=Nc2c(O)ccc3ccccc23)c(C)c1
inactive: [1] | [2] | [3]

Cc1cc(O)cc(C)c1Cl
inactive: [1] | [2] | [3]

O=C1c2ccccc2C(=O)C1c1ccc(Br)cc1
inactive: [1] | [2] | [3]

Nc1ncnc(Nc2ccccc2)n1
inactive: [1] | [2] | [3]

O=c1[nH]c(=O)c2ccccc2o1
inactive: [1] | [2] | [3]

NNC(=O)CP(=O)(c1ccccc1)c1ccccc1
inactive: [1] | [2] | [3]

O=C(/C=C/c1ccccc1)OCc1ccccc1
inactive: [1] | [2] | [3]

Cc1cc(=O)[nH]c(=S)[nH]1
inactive: [1] | [2] | [3]

C[C@@H](c1ncncc1F)C(O)(Cn1cncn1)c1ccc(F)cc1F (stereo partly drawn)
inactive: [1] | [2] | [3]

O=C(O)CCCCC1CCSS1 (stereo not drawn)
inactive: [1] | [2] | [3]

COC(=O)c1ccccc1C(=O)c1ccc(OCCN2CCCCC2)cc1
inactive: [1] | [2] | [3]

CCCCCOC(=O)Nc1nc(=O)n([C@@H]2O[C@H](C)[C@@H](O)[C@H]2O)cc1F
inactive: [1] | [2] | [3]

Cc1onc(-c2ccccc2)c1-c1ccc(S(N)(=O)=O)cc1
inactive: [1] | [2] | [3]

O=C(c1ccccc1)C(O)c1ccccc1 (stereo not drawn)
inactive: [1] | [2] | [3]

CN/C(=C\[N+](=O)[O-])NCCSCc1csc(CN(C)C)n1
inactive: [1] | [2] | [3]

Nc1ccc(C(=O)Oc2ccccc2)c(O)c1
inactive: [1] | [2] | [3]

NC(=O)[C@@H]1CSSCCC(=O)N[C@@H](CCCCN=C(N)N)C(=O)NCC(=O)N[C@@H](CC(=O)O)C(=O)N[C@@H](Cc2c[nH]c3ccccc23)C(=O)N2CCC[C@H]2C(=O)N1 ([Mpa][hArg]GDWPC-NH2; disulfide 1-7)
inactive: [1] | [2] | [3]

CCCCC1(COC(=O)CCC(=O)O)C(=O)N(c2ccccc2)N(c2ccccc2)C1=O
inactive: [1] | [2] | [3]

CC(=O)SC[C@@H](Cc1ccccc1)C(=O)NCC(=O)OCc1ccccc1
inactive: [1] | [2] | [3]

CCCC(O)C(CC)CO (stereo not drawn)
inactive: [1] | [2] | [3]

Cc1c(NC(C)C)c(=O)n(-c2ccccc2)n1C
inactive: [1] | [2] | [3]

CC(C)c1cc2c(cc1S(=O)(=O)O)[C@@]1(C)CCC[C@@](C)(C(=O)O)[C@@H]1CC2
inactive: [1] | [2] | [3]

O=C(NCCCN1CCOCC1)c1ccc(Cl)cc1
inactive: [1] | [2] | [3]

COc1ccc2cc(CCC(C)=O)ccc2c1
inactive: [1] | [2] | [3]

CC(=O)Nc1ccccc1
inactive: [1] | [2] | [3]

Cc1ccc(S(=O)(=O)NC(=O)NC2CCCCCCC2)cc1
inactive: [1] | [2] | [3]

NC(N)=NCCN1CCCCCCC1
inactive: [1] 3.36% [at 0.597 µM] | [2] 25.1% [at 0.597 µM] | [3] 22.2% [at 0.597 µM]

CC(C)(C)NCC(O)COc1cccc2c1CCC(=O)N2 (stereo not drawn)
inactive: [1] | [2] | [3]

CC(=O)Oc1cccc(C)c1
inactive: [1] | [2] | [3]

CC(=O)Nc1ccc(C(=O)O)cc1
inactive: [1] | [2] | [3]

O=C(O)Cc1cn(-c2ccccc2)nc1-c1ccc(Cl)cc1
inactive: [1] | [2] | [3]

O=C1c2cccc(O)c2C(=O)c2c(O)cccc21
inactive: [1] | [2] | [3]

Nc1c2c(nc3c1CCC3)CCCC2
inactive: [1] | [2] | [3]

NS(=O)(=O)c1cc2c(cc1C(F)(F)F)NCNS2(=O)=O
inactive: [1] | [2] | [3]

C=CCSCC1Nc2cc(Cl)c(S(N)(=O)=O)cc2S(=O)(=O)N1 (stereo not drawn)
inactive: [1] | [2] | [3]

Cc1cc(NC(=O)C2=C(O)c3ccccc3S(=O)(=O)N2C)no1
inactive: [1] | [2] | [3]

NS(=O)(=O)c1ccc(NC(=O)CCC(=O)O)cc1
inactive: [1] | [2] | [3]

Cc1cc(-n2nc3ccc(Cl)cc3n2)c(O)c(C(C)(C)C)c1
inactive: [1] | [2] | [3]

C[N+](C)(C)CC[N+]1(C)Cc2c(Cl)c(Cl)c(Cl)c(Cl)c2C1
inactive: [1] | [2] | [3]

CC(=O)OCC(COC(C)=O)OC(C)=O
inactive: [1] | [2] | [3]

Cc1cccc(Nc2ccccc2C(=O)O)c1C
inactive: [1] | [2] | [3]

Cc1c(C)c2c(c(C)c1OC(=O)c1cccnc1)CC[C@@](C)(CCC[C@H](C)CCC[C@H](C)CCCC(C)C)O2
inactive: [1] | [2] | [3]

O=C(O)Cn1c(C(=O)Nc2nc(-c3ccccc3Cl)cs2)cc2ccccc21
inactive: [1] | [2] | [3]

O=C(NCC(O)CO)c1c(I)c(C(=O)NCC(O)CO)c(I)c(N(CCO)C(=O)CO)c1I (stereo not drawn)
inactive: [1] | [2] | [3]

CC(N)CCCC(C)(C)O (stereo not drawn)
inactive: [1] | [2] | [3]

C[n+]1ccccc1/C=N/O
inactive: [1] | [2] | [3]

C/C(=C(\CCO)SS/C(CCO)=C(\C)N(C=O)Cc1cnc(C)nc1N)N(C=O)Cc1cnc(C)nc1N
inactive: [1] | [2] | [3]

C/C=C1\[C@H]2C=C(C)C[C@]1(N)c1ccc(=O)[nH]c1C2
inactive: [1] | [2] | [3]

CCCCCCCCCCOc1cc2c(=O)c(C(=O)OCC)c[nH]c2cc1OCC
inactive: [1] 1.24% [at 4.84 µM] | [2] 19.2% [at 4.84 µM] | [3] 18.9% [at 4.84 µM]

Cc1cc(OI)c(C(C)C)cc1-c1cc(C(C)C)c(OI)cc1C
inactive: [1] | [2] | [3]

O[C@@H]1CO[C@H]2[C@@H]1OC[C@@H]2O
inactive: [1] | [2] | [3]

NC(=O)NS(=O)(=O)c1ccc(N)cc1
inactive: [1] | [2] | [3]

c1ccc2[nH]ccc2c1
inactive: [1] | [2] | [3]

O=C(O)c1ccc(OCCCOc2ccc(C(=O)O)cc2)cc1
inactive: [1] | [2] | [3]

O=C(NCN1CCOCC1)c1cnccn1
inactive: [1] | [2] | [3]

CC(O)CCCCn1c(=O)c2c(ncn2C)n(C)c1=O (stereo not drawn)
inactive: [1] | [2] | [3]

OCC(O)CS (stereo not drawn)
inactive: [1] | [2] | [3]

COC(=O)N/N=C/c1c[n+]([O-])c2ccccc2[n+]1[O-]
inactive: [1] | [2] | [3]

O=S1(=O)OC(c2ccc(O)cc2)(c2ccc(O)cc2)c2ccccc21
inactive: [1] | [2] | [3]

CC(C(=O)O)c1ccc2c(c1)Cc1cccnc1O2 (stereo not drawn)
inactive: [1] | [2] | [3]

CN[C@@H]1[C@H](O)[C@H](NC)[C@H]2O[C@@]3(O)C(=O)C[C@@H](C)O[C@H]3O[C@@H]2[C@H]1O
inactive: [1] | [2] | [3]

CCS(=O)(=O)CCn1c([N+](=O)[O-])cnc1C
inactive: [1] | [2] | [3]

CC[N+](CC)(CC(=O)Nc1c(C)cccc1C)Cc1ccccc1
inactive: [1] | [2] | [3]

CC(C)(C)C(=O)OCOC(=O)[C@@H]1N2C(=O)[C@@H](NC(=O)[C@H](N)c3ccccc3)[C@H]2SC1(C)C
inactive: [1] | [2] | [3]

COc1ccc(NS(=O)(=O)c2ccc(N)cc2)nn1
inactive: [1] | [2] | [3]

CC1CCN(CCCC(=O)c2ccc(F)cc2)CC1
inactive: [1] | [2] | [3]

CCOc1cc(NC(C)=O)ccc1C(=O)OC
inactive: [1] | [2] | [3]

CC(=O)Nc1ccc(OCCOCCOc2ccc(NC(C)=O)cc2)cc1
inactive: [1] | [2] | [3]

C=CCN1C[C@H](C(=O)N(CCCN(C)C)C(=O)NCC)C[C@@H]2c3cccc4[nH]cc(c34)C[C@H]21
inactive: [1] | [2] | [3]

Nc1ncnc2c1ncn2[C@@H]1O[C@H](COP(=O)(O)O)[C@@H](O)[C@H]1O
inactive: [1] | [2] | [3]

CN1C[C@@H]2C[C@H]1CN2c1cc2c(cc1F)c(=O)c(C(=O)O)cn2C1CC1
inactive: [1] | [2] | [3]

CC(=O)N[C@H]1[C@H]([C@H](O)[C@H](O)CO)OC(C(=O)O)=C[C@@H]1N=C(N)N
inactive: [1] | [2] | [3]

FC(F)(F)C(Cl)Br (stereo not drawn)
inactive: [1] | [2] | [3]

COc1ccccc1Oc1c(NS(=O)(=O)c2ccc(C(C)(C)C)cc2)nc(-c2ncccn2)nc1OCCO
inactive: [1] | [2] | [3]

N[C@@H](Cc1ccc(O)cc1)C(=O)O
inactive: [1] 11.3% [at 9.22 µM] | [2] 21.6% [at 9.22 µM] | [3] 24.2% [at 9.22 µM]

O=C(O)C(S)C(S)C(=O)O (stereo not drawn)
inactive: [1] | [2] | [3]
